About 2,000 (36%) of roughly 5,500 compounds were called active. Roughly 18% stayed inconclusive and do not appear here. Cut-off read from the data, not from the text of the source: active = normalized growth mostly below about 0.91 (no sharp cut-off); inconclusive = no clear call, values can overlap the other calls; inactive = mostly above about 0.92. Some of the results follow.
Test: chemical genetic growth profiling, strain panel (AID 1159580);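 note: tested at 20 µM; growth read once vehicle control cultures reached saturation at 30 °C; 1 = growth at the plate median or of vehicle wells; lower values mean less growth of the strain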
Conditions: S. cerevisiae deletion strains, growth OD

Measured: normalized growth

CC(=O)CC(=O)CCC(=O)O
inactive: locus YAL021C, strain ccr4, active compounds read low 0.991 | locus YAL026C, strain drs2, active compounds read low 1.05 | locus YAL030W, strain snc1, active compounds read low 1.02 | locus YBL061C, strain skt5, active compounds read low 1.03 | locus YBR009C, strain hhf1, active compounds read low 1.03 | locus YBR023C, strain chs3, active compounds read low 1.03 | locus YBR171W, strain sec66, active compounds read low 1.04 | locus YBR231C, strain swc5, active compounds read low 1.03 | locus YBR279W, strain paf1, active compounds read low 1.02 | locus YCL011C, strain gbp2, active compounds read low 1.02 | locus YCL016C, strain dcc1, active compounds read low 1.02 | locus YCL061C, strain MRC1, active compounds read low 1.02 | locus YCL069W, strain vba3, active compounds read low 1.02 | locus YCR088W, strain abp1, active compounds read low 1.02 | locus YDL005C, strain med2, active compounds read low 1.03 | locus YDL040C, strain nat1, active compounds read low 1.02 | locus YDR001C, strain nth1, active compounds read low 1.01 | locus YDR069C, strain doa4, active compounds read low 1.03 | locus YDR137W, strain rgp1, active compounds read low 1.01 | locus YDR159W, strain sac3, active compounds read low 1 | locus YDR195W, strain ref2 0.989 | locus YDR297W, strain sur2, active compounds read low 1.01 | locus YDR334W, strain swr1, active compounds read low 1.03 | locus YDR335W, strain msn5, active compounds read low 1.02 | locus YDR392W, strain spt3, active compounds read low 0.95 | locus YEL003W, strain gim4, active compounds read low 1.02 | locus YEL037C, strain rad23, active compounds read low 1.02 | locus YEL061C, strain CIN8 (second series), active compounds read low 1.02 | locus YER015W, strain faa2, active compounds read low 1.02 | locus YER016W, strain bim1, active compounds read low 1.04 | locus YER111C, strain swi4, active compounds read low 1.03 | locus YER155C, strain BEM2 (second series), active compounds read low 1.05 | locus YFR010W, strain ubp6, active compounds read low 1.03 | locus YGL167C, strain pmr1, active compounds read low 1.02 | locus YGL173C, strain kem1, active compounds read low 1.03 | locus YGL227W, strain vid30, active compounds read low 1.01 | locus YGL240W, strain doc1, active compounds read low 1.04 | locus YGL253W, strain hxk2, active compounds read low 1.05 | locus YHR013C, strain ard1, active compounds read low 1.04 | locus YHR027C, strain rpn1, active compounds read low 1.03 | locus YHR030C, strain SLT2, active compounds read low 0.982 | locus YHR079C, strain IRE1, active compounds read low 0.996 | locus YHR142W, strain chs7, active compounds read low 1.02 | locus YJL092W, strain hpr5, active compounds read low 1.02 | locus YJL095W, strain BCK1 (second series), active compounds read low 1.02 | locus YJL095W, strain BCK1, active compounds read low 0.983 | locus YJL115W, strain asf1, active compounds read low 1.03 | locus YJL129C, strain trk1, active compounds read low 1.01 | locus YJL154C, strain vps35, active compounds read low 1.01 | locus YJL164C, strain tpk1, active compounds read low 1.01 | locus YJL166W, strain qcr8, active compounds read low 1.02 | locus YJL187C, strain SWE1, active compounds read low 1.02 | locus YJR066W, strain TOR1, active compounds read low 0.962 | locus YKL160W, strain elf1, active compounds read low 1 | locus YKR026C, strain gcn3, active compounds read low 1.03 | locus YKR091W, strain srl3, active compounds read low 1.02 | locus YLL001W, strain dnm1, active compounds read low 1.01 | locus YLL026W, active compounds read low 1.02 | locus YLL041C, strain sdh2, active compounds read low 1.02 | locus YLR027C, strain aat2, active compounds read low 1.03 | locus YLR113W, strain HOG1, active compounds read low 1.04 | locus YLR221C, strain rsa3, active compounds read low 1.01 | locus YLR258W, strain gsy2, active compounds read low 1.04 | locus YLR262C, strain YPT6 (second series), active compounds read low 1.02 | locus YLR320W, strain mms22, active compounds read low 1.03 | locus YLR342W, strain FKS1, active compounds read low 1.03 | locus YLR357W, strain rsc2, active compounds read low 0.968 | locus YLR370C, strain arc18, active compounds read low 1.03 | locus YLR384C, strain iki3, active compounds read low 1.03 | locus YML120C, strain ndi1, active compounds read low 1 | locus YMR058W, strain fet3, active compounds read low 1.02 | locus YMR125W, strain sto1, active compounds read low 1.02 | locus YMR129W, active compounds read low 1.02 | locus YMR205C, strain PFK2, active compounds read low 1.02 | locus YMR231W, strain pep5, active compounds read low 1.02 | locus YNL071W, strain lat1, active compounds read low 1.03 | locus YNL183C, strain NPR1, active compounds read low 0.91 | locus YNL209W, strain ssb2, active compounds read low 1.02 | locus YNL248C, strain rpa49, active compounds read low 0.989 | locus YNL322C, strain KRE1 (second series), active compounds read low 1.02 | locus YNR049C, strain mso1, active compounds read low 1.02 | locus YOR001W, strain rrp6, active compounds read low 1.01 | locus YOR070C, strain gyp1, active compounds read low 1.02 | locus YOR080W, strain dia2, active compounds read low 1.01 | locus YOR083W, strain WHI5, active compounds read low 1 | locus YOR106W, strain vam3, active compounds read low 1.03 | locus YOR231W, strain MKK1, active compounds read low 0.992 | locus YOR265W, strain rbl2, active compounds read low 1.02 | locus YOR270C, strain vph1, active compounds read low 1.11 | locus YOR290C, strain snf2, active compounds read low 1.01 | locus YPL051W, strain arl3, active compounds read low 1.01 | locus YPL078C, strain atp4, active compounds read low 1.01 | locus YPL106C, strain sse1, active compounds read low 1.02 | locus YPL240C, strain hsp82, active compounds read low 1.03 | locus YPL256C, strain CLN2, active compounds read low 0.99

Reference: PubChem BioAssay AID1159580 (chemical genetic matrix, 2015)
